# In PubChem BioAssay:
# Active and inactive are the calls of the source. No stated cut-off is given here; in the data, active means inhibition above about 25%; inactive means the rest.
# Test: VP16 transactivation inhibitors, counter-screen for SRC1 inhibitor project, cell-based, luminescence, high throughput (AID 588824)
# Conditions: cell-based VP16 transactivation luciferase luminescence; at 3.6 µM; hits give high values
row,Compound,inhibition
1,O=C(c1ccccc1Sc1ccccc1[N+](=O)[O-])N1CCCCC1,14.3% (inactive)
2,N=c1c(C(=O)NCCc2ccccc2)cc2c(=O)n3ccccc3nc2n1CCCN1CCOCC1,18.9% (inactive)
3,O=C(Nc1ccncc1)c1cccc(S(=O)(=O)N2CCc3ccccc32)c1,27.9% (active)
4,Cc1cc(C(=O)OCC(=O)N2CC(C)OC(C)C2)c(C)n1-c1ccccc1 (stereo not given),-1.93% (inactive)
5,Cc1ccc(C2C3=C(CC(C)(C)CC3=O)OC3=C2C(=O)CC(C)(C)C3)cc1,3.31% (inactive)
6,O=c1[nH]cnc2sc3c(c12)CCCC3,11.2% (inactive)
7,Cc1cc(C)n(-c2ccc(C(=O)Nc3ccc(C)c(S(=O)(=O)N4CCOCC4)c3)cc2)n1,-1.58% (inactive)
8,Cc1ccc(S(=O)(=O)N(C)c2ccc(C(=O)Nc3ccccc3C(=O)N3CCOCC3)cc2)cc1,-3.41% (inactive)
9,COc1cc(C(C)=O)ccc1OCC(=O)Nc1ccccc1N1CCCCC1,8% (inactive)
10,Cc1ccc(NS(=O)(=O)c2ccc(C(=O)NC3CCN(Cc4ccccc4)CC3)cc2)cc1,24.2% (inactive)
11,Cc1ccc(S(=O)(=O)Nc2c(NC3CCCCC3)c3ccccc3oc2=O)c(C)c1,13.5% (inactive)
12,CCN(c1ccccc1)S(=O)(=O)c1cc(C(=O)Nc2ccc(Br)cc2)ccc1F,23.2% (inactive)
13,CCC(C(=O)OCC(=O)Nc1cc(Cl)cc(Cl)c1)c1ccccc1 (stereo not given),-3.53% (inactive)
14,COc1cccc(/C=N/NC(=O)CNC(=O)C2COc3ccccc3O2)c1O (stereo not given),8.91% (inactive)
15,CCOc1ccc(CSC(=N)N)cc1Cl,9.52% (inactive)
16,COC(=O)c1ccc2c(c1)NC(=O)c1ccccc1S2,-1.54% (inactive)
17,O=C(COc1ccc(S(=O)(=O)Nc2ccccc2)cc1)NCc1ccncc1,2.08% (inactive)
18,Cc1ccc(NC(=O)c2cc(=O)c3ccccc3o2)cc1S(=O)(=O)N1CCCCC1,7.05% (inactive)
19,COc1ccc(CNC(=O)C(c2ccc(C)cc2)N(Cc2cccs2)C(=O)c2ccc3c(c2)OCCO3)cc1 (stereo not given),-1.62% (inactive)
20,CCC(C)c1ccc(C(C)NC(=S)NCc2ccc(F)cc2)cc1 (stereo not given),-3.56% (inactive)

row,Compound,inhibition
1,COc1ccc2c(c1)c(C(=O)CN1CCN(Cc3ccccc3)CC1)c(C)n2C,-0.22% (inactive)
2,COc1ccccc1C1NC(=O)NC(C)=C1C(=O)OC1CCCC(C)C1 (stereo not given),-1.62% (inactive)
3,CC1=C(C(=O)OC2CCCCC2)C(c2ccc(C)o2)C2=C(CC(C)(C)CC2=O)N1 (stereo not given),4.47% (inactive)
4,O=C(NC1CCCCC1)C(c1ccc(F)cc1)N(Cc1ccco1)C(=O)c1csnn1 (stereo not given),-0.45% (inactive)
5,CCN(CC)CCNc1nc2cc(OC)c(OC)cc2c2nc(-c3ccccc3)nn12,33.3% (active)
6,CCN(CC)c1ccc(NC(=O)CSc2n[nH]c(-c3ccco3)n2)cc1,-1.86% (inactive)
7,COc1ccc(S(=O)(=O)N2CCOC23CCN(S(=O)(=O)c2ccc(Cl)cc2)CC3)cc1,-6.07% (inactive)
8,O=C(NCc1cccc(C(F)(F)F)c1)c1csc([C@@H]2O[C@H](CO)[C@H](O)[C@H](O)[C@H]2O)n1,-4.13% (inactive)
9,CCCCCCn1c(NCC)nc2c1c(=O)n(C)c(=O)n2C,35.5% (active)
10,CCOc1ccc(CCN2C(=S)N([C@@H](Cc3ccc(O)cc3)CN3CCC[C@@H]3CN3C(=S)NC[C@@H]3CC(C)C)C[C@@H]2CC(C)C)cc1,-0.17% (inactive)
11,O=C(NC1CC(=O)N(c2ccccc2)C1)C1CC1 (stereo not given),-9.3% (inactive)
12,Cc1cc(OCCCN2CCCC2)ccc1Cl,-11.8% (inactive)
13,CCOC(=O)c1cc(C#N)c(SCC(=O)OC)[nH]c1=O,-9.78% (inactive)
14,CCCCN(C(=O)/C=C/c1ccccc1)C1CCS(=O)(=O)C1 (stereo not given),-4.11% (inactive)
15,COc1ccc(CN(CC(=O)NCc2ccccc2)C(=O)CCC(=O)Nc2cc(C)ccn2)cc1,0.36% (inactive)
16,COC(=O)c1ccc(C(=O)N2CCCC(Nc3ccc(F)c(F)c3)C2)cc1 (stereo not given),-10.7% (inactive)
17,CN(C)CCNC(=O)c1cccc2nc3c(ccc4ccccc43)nc12,40.4% (active)
18,COc1ccc(NC(=O)/C(C#N)=C\c2cc(C)n(-c3ccc4c(c3)OCO4)c2C)cc1,30.7% (active)
19,Cc1ccccc1C(OCC(O)CN1CCN(CCO)CC1)c1ccccc1 (stereo not given),3.65% (inactive)
20,Cc1cc(C)n(-c2ccc(C(=O)Nc3ccc(S(=O)(=O)NCc4ccco4)cc3)cc2)n1,24.2% (inactive)
